# Results published in PubChem BioAssay (Tox21).
# A number with no mark means an inactive call. Records with an inconclusive call do not appear. Entries that show only a call come without a potency. Active and inactive are the calls of the source. Unless noted, the call rests on the fitted dose curve.
# Legend:
# [1] = Nuclear factor erythroid 2-related factor 2/antioxidant responsive element (Nrf2/ARE) small molecule agonists: qHTS cell viability counter screen in human keratinocytes (AID 1919968; active means well fitted curve in the direction sought with a large enough effect in the repeat runs; an effect the other way counts as inactive or inconclusive; further: nearly all actives have a fitted effect of over 55% in size)
# Procedure, shortened: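 HaCaT ARE reporter line, 1,500 cells/well; 5 h settle, 37 C/5% CO2; cpd in DMSO pinned; 23 h exposure; CellTiter-Fluor, 1 h; fluorescence.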
# [2] = Nuclear factor erythroid 2-related factor 2/antioxidant responsive element (Nrf2/ARE) small molecule agonists: luciferase reporter gene qHTS assay in human keratinocytes (AID 1919969); further: nearly all actives have a fitted effect of over 35% in size; further: potency means the concentration at half of the fitted maximal effect
# [3] = target: Gonadotropin-releasing hormone receptor (Homo sapiens) (UniProt P30968); assay: Human gonadotropin-releasing hormone receptor (GnRHR) small molecule agonists, calcium flux assay in GnRHR-HEK293 cells (AID 1920063); further: nearly all actives have a fitted effect of over 35% in size
# Procedure, shortened: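 GnRHR-HEK293, 1500 cells/well, 18 h 37 C/5% CO2; Ca dye 1 h 37 C; cpd pinned (DMSO), agonist mode; kinetic FL 480/540, 3 min, 1 s reads; 15 conc, n=3.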
# [4] = target: KiSS-1 receptor (Homo sapiens) (UniProt Q969F8); assay: Human kisspeptin (KISS1R) small molecule agonists, calcium flux assay in KISS1R-HEK293 cells (AID 1920064; active means well fitted curve in the direction sought with a large enough effect in the repeat runs; an effect the other way counts as inactive or inconclusive)
# Procedure, shortened: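 Stable human KISS1R HEK293 line; 18 h plating, 37 C/5% CO2; calcium dye 1 h 37 C; compound pin transfer; kinetic fluorescence Ex/Em 480/540, 3 min.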
# [5] = G protein-coupled receptor (GPCR) small molecule agonists, calcium flux assay: HEK293 wild type cell line counter screen (AID 1920065)
# Procedure, shortened: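 Kinetic fluorescence at Ex/Em 480/540, recorded every second over 3 min, served as the read-out after compound addition. Each compound was tested at 15 concentrations in triplicate on cells pre-loaded with calcium dye for 1 h.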
# [6] = p53 small molecule agonists, cell-based qHTS assay with human liver microsomes (AID 1963577);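 further: p53 response element beta-lactamase reporter cells with liver microsomes plus NADPH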
# Procedure, shortened: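 In this qHTS, p53 response-element beta-lactamase cells receive test compound together with a microsome/NADPH activating system (0.5 mg/mL final each) and are incubated 16 h at 37 C before LiveBLAzer fluorescence detection.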
# [7] = p53 small molecule agonists, cell-based qHTS assay with rat liver microsomes (AID 1963578)
# Procedure, shortened: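 Agonist mode in p53RE-bla reporter cells, with compounds co-incubated 16 h at 37 C alongside 0.5 mg/mL rat liver microsomes and 0.5 mg/mL NADPH (final), followed by a 2 h LiveBLAzer detection step.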
# [8] = p53 small molecule agonists, cell-based qHTS assay with human liver microsomes: qHTS cell viability counter screen (AID 1963579); further: nearly all actives have a fitted effect of over 45% in size
# Procedure, shortened: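 Metabolically activated exposure: compounds, human liver microsomes and NADPH (0.5 mg/mL final apiece) were added to p53RE-bla cells seeded 5 h earlier, left 16 h at 37 C, and then assessed for viability by CellTiter-Glo luminescence.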
# [9] = p53 small molecule agonists, cell-based qHTS assay with rat liver microsomes: qHTS cell viability counter screen (AID 1963580); further: nearly all actives have a fitted effect of over 45% in size
# Procedure, shortened: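 p53RE-bla HCT-116 cells were exposed 16 h at 37 C to compounds with rat liver microsomes (0.5 mg/mL) and NADPH (0.5 mg/mL). Viability was measured in the same wells as ATP content by CellTiter-Glo luminescence.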
# [10] = p53 small molecule agonists, cell-based qHTS assay (AID 1963582; active means well fitted activation curve with a large enough effect in the signal ratio in the repeat runs, not every such curve was filed as active; the % refers to the signal ratio)
# Procedure, shortened: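 Reporter line: p53RE-bla. Pre-incubation 5 h, 37 C, 5% CO2; compound (DMSO, pin tool) 16 h, 37 C; B/G FRET substrate 2 h RT; fluorescence intensity read.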
# [11] = target: 5-hydroxytryptamine receptor 2A (Homo sapiens) (UniProt P28223); assay: 5-hydroxytryptamine receptor 2A (HTR2A) small molecule antagonists, cell-based qHTS assay (AID 1963586); further: nearly all actives have a fitted effect of over 45% in size
# Procedure, shortened: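 Antagonist-mode intracellular calcium assay: DOI (4 nM) added after 5 min compound pre-incubation at room temperature to dye-loaded HTR2A-CHO cells. Fluorescence followed for 3 min, sampled every second.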
# [12] = target: 5-hydroxytryptamine receptor 2A (Homo sapiens) (UniProt P28223); assay: 5-hydroxytryptamine receptor 2A (HTR2A) small molecule agonists, cell-based qHTS assay (AID 1963587); further: nearly all actives have a fitted effect of over 30% in size
# Procedure, shortened: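 CHO cells stably expressing human HTR2A, plated 18 h, loaded with calcium dye 1 h at 37 C. Agonist mode: compounds added and intracellular calcium fluorescence recorded kinetically for 2 min at 1 sec intervals.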
# [13] = target: Muscarinic acetylcholine receptor M1 (Homo sapiens) (UniProt P11229); assay: Cholinergic receptor muscarinic 1 (CHRM1) small molecule antagonists, cell-based qHTS assay (AID 1963588); further: nearly all actives have a fitted effect of over 40% in size; further: potency means the concentration at half of the fitted maximal effect
# Procedure, shortened: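 CHRM1-CHO calcium-flux assay, antagonist mode. Cells were seeded 18 h, dye-loaded 1 h at 37 C and given compound for 5 min at RT, then acetylcholine was added at 50nM. FDSS fluorescence was read 3 min; 15 concentrations, three runs.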
# [14] = target: Muscarinic acetylcholine receptor M1 (Homo sapiens) (UniProt P11229); assay: Cholinergic receptor muscarinic 1 (CHRM1) small molecule agonists, cell-based qHTS assay (AID 1963589); further: nearly all actives have a fitted effect of over 35% in size
# Procedure, shortened: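 Human M1 in stable CHO line; 18 h plating, 1 h dye load 37 C; cpd added (agonist mode); Ca2+ fluorescence kinetic read, 1 s intervals; 15 conc, 3 runs.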
# [15] = cAMP Responsive Elements (CRE) small molecule agonists, cell-based qHTS assay (AID 1963590)
# Procedure, shortened: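 HEK 293T CRE-bla, 2,000 cells/well, 18 h preincubation 37 C/5% CO2; cpds (DMSO) pinned, 3 h; LiveBLAzer B/G FRET substrate, 2 h RT.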
# [16] = cAMP Responsive Elements (CRE) small molecule antagonists, cell-based qHTS assay (AID 1963591; active means well fitted inhibition curve with a large enough effect in the signal ratio in the repeat runs, not every such curve was filed as active; the % refers to the signal ratio)
# Procedure, shortened: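 Beta-lactamase reporter read by FRET substrate (LiveBLAzer B/G) after 2 h at room temperature. CRE-bla HEK293T cells had received compound plus 0.25 uM (final) NKH477 for 3 h at 37 °C.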
# [17] = target: Beta-2 adrenergic receptor (Homo sapiens) (UniProt P07550); assay: Adrenergic beta2 receptor (ADRB2) small molecule antagonists, cell-based qHTS assay (AID 1963592); further: series mostly up to about 92 µM; nearly all actives have a fitted effect of over 50% in size
# Procedure, shortened: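 Cells (CHO, stable ADRB2 overexpression) incubated 18-20hr at 37C; compounds added from DMSO; agonist mix (1nM isoproterenol, 100uM IBMX, 25uM Ro-20-1724) added; 0.5hr RT; d2-cAMP and anti-cAMP-cryptate added; 1hr RT; 665/615 nm read.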
# [18] = target: D(2) dopamine receptor (Homo sapiens) (UniProt P14416); assay: Dopamine D2 receptor (DRD2) small molecule agonists, cell-based qHTS assay (AID 1963594); further: nearly all actives have a fitted effect of over 35% in size
# Procedure, shortened: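 HEK293 cells stably expressing human DRD2, pre-treated with PDE inhibitor Ro20-1724 (0.1 mM final) and compound 10 min at room temperature, then stimulated with NKH477 (200nM […]) for 30 min. cAMP read by HTRF (665/620 nm).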
# [19] = target: D(2) dopamine receptor (Homo sapiens) (UniProt P14416); assay: Dopamine D2 receptor (DRD2) small molecule antagonists, cell-based qHTS assay (AID 1963595; active means well fitted inhibition curve with a large enough effect in the signal ratio in the repeat runs, with a control signal flat; the % refers to the signal ratio)
# Procedure, shortened: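 Cells were plated and grown for 24 h at 37 °C. Ro20-1724 (0.1 mM final) went in first, then compound for 10 min. NKH477 (200 nM) with quinpirole (12 nM) followed for 30 min at RT, then HTRF detection reagents for 1 h.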
# [20] = target: Beta-2 adrenergic receptor (Homo sapiens) (UniProt P07550); assay: Adrenergic beta2 receptor (ADRB2) small molecule agonists, cell-based qHTS assay (AID 1963593);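 further: CHO cells stably overexpressing human ADRB2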
# Procedure, shortened: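 CHO cells stably over-expressing ADRB2 were plated overnight at 37C, then dosed with compounds plus a stimulation mix containing 100uM IBMX and 25uM Ro-20-1724 for 0.5hr at room temperature. cAMP was measured by HTRF competition, 1hr.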
# Sequence of Muscarinic acetylcholine receptor M1 (Homo sapiens) (P11229 whole entry, looked up): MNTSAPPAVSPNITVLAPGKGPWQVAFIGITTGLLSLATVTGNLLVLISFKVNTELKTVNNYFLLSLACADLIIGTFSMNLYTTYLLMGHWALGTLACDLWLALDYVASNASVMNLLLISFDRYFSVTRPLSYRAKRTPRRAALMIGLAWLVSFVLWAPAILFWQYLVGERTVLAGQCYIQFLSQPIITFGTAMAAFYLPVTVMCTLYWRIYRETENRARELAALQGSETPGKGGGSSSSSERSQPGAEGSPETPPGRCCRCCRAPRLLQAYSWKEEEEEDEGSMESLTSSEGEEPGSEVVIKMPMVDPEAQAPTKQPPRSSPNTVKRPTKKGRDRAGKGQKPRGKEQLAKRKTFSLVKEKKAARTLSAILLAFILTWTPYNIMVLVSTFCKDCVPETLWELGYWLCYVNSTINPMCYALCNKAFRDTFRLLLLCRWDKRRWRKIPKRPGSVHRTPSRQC
# Sequence of Gonadotropin-releasing hormone receptor (Homo sapiens) (P30968 whole entry, looked up): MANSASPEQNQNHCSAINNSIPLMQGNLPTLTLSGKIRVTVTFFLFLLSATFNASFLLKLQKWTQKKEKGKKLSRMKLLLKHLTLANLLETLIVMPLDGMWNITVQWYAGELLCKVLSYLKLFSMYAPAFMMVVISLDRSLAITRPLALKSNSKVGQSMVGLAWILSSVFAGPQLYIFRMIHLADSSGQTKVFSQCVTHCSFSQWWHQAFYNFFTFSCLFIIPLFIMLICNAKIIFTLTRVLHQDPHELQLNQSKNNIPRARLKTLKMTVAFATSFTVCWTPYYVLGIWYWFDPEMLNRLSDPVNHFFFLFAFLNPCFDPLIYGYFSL
# Sequence of Beta-2 adrenergic receptor (Homo sapiens) (P07550 whole entry, looked up): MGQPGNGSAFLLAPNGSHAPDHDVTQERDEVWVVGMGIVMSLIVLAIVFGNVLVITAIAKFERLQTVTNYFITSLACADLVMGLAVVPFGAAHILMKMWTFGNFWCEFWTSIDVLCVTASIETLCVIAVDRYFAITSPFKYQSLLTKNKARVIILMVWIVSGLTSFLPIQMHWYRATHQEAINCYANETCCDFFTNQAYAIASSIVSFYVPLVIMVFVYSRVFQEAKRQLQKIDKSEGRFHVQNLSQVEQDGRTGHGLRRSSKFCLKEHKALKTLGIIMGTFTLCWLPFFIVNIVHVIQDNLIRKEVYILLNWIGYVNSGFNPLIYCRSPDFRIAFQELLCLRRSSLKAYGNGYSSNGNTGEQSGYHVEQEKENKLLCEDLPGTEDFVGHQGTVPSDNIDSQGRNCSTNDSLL
# Sequence of D(2) dopamine receptor (Homo sapiens) (P14416 whole entry, looked up): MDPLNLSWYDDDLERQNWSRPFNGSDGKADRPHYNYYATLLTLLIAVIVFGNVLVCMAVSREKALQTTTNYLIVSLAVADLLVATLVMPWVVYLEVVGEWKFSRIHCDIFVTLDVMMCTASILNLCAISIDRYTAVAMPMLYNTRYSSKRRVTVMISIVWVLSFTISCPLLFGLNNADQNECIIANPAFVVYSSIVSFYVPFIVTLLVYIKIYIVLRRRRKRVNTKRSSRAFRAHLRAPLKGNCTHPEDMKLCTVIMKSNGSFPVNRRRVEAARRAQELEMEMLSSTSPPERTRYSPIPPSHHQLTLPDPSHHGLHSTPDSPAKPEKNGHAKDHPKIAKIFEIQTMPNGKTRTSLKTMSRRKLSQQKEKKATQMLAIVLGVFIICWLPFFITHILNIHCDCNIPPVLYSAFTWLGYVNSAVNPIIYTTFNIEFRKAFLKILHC
# Sequence of 5-hydroxytryptamine receptor 2A (Homo sapiens) (P28223 whole entry, looked up): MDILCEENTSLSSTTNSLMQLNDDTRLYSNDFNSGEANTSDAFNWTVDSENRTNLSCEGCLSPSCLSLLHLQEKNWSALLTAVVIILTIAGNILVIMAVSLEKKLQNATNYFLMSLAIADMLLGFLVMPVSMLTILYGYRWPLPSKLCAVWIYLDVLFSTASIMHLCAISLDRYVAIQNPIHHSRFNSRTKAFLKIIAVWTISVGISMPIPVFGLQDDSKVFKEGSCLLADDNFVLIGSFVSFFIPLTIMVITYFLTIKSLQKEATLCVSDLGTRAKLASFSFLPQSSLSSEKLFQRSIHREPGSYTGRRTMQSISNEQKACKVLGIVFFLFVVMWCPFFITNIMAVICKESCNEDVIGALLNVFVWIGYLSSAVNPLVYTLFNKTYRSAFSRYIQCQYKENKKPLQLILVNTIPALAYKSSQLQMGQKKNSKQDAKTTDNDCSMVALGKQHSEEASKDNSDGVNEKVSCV
# Sequence of KiSS-1 receptor (Homo sapiens) (Q969F8 whole entry, looked up): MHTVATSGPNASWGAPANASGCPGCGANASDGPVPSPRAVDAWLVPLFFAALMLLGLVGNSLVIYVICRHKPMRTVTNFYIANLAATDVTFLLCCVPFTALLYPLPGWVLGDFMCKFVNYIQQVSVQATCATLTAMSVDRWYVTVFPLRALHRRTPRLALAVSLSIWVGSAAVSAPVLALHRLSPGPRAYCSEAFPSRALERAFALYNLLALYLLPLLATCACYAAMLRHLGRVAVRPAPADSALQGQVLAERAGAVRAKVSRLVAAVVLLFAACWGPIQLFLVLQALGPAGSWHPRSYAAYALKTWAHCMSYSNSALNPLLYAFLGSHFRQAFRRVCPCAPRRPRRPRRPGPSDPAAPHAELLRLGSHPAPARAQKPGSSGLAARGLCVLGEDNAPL
Compound,Potency [1],Potency [2],Potency [3],outcome [4],outcome [5],Potency [6],Potency [7],Potency [8],Potency [9],Potency [10],Potency [11],Potency [12],Potency [13],Potency [14],Potency [15],Potency [16],Potency [17],Potency [18],Potency [19],Potency [20]
O=C(O)CCC(=O)C(=O)O,inactive,inactive,inactive,inactive,inactive,inactive,inactive,inactive,inactive,inactive,inactive,inactive,inactive,inactive,inactive,inactive,inactive,inactive,inactive,–
Cc1cccc(C)c1C,inactive,inactive,inactive,inactive,inactive,inactive,inactive,inactive,inactive,inactive,inactive,inactive,inactive,inactive,inactive,inactive,–,inactive,inactive,–
Cc1cccc2sc(N)nc12,inactive,inactive,inactive,inactive,inactive,inactive,inactive,inactive,inactive,inactive,inactive,inactive,inactive,inactive,inactive,inactive,inactive,inactive,inactive,inactive
CN1C(=O)N(C)C(O)C1O (stereo not given),inactive,inactive,inactive,inactive,inactive,inactive,inactive,inactive,inactive,inactive,inactive,inactive,inactive,inactive,inactive,inactive,–,inactive,inactive,–
CC1(C)Cc2cccc(N)c2O1,inactive,inactive,inactive,inactive,inactive,inactive,inactive,inactive,inactive,inactive,inactive,inactive,inactive,inactive,inactive,inactive,inactive,inactive,–,inactive
C[N+]12CCC(CC1)C(OC(=O)C(O)(c1ccccc1)c1ccccc1)C2 (stereo not given),inactive,inactive,inactive,inactive,inactive,inactive,inactive,inactive,inactive,inactive,inactive,inactive,1.3 nM (active),inactive,inactive,inactive,inactive,inactive,inactive,inactive
CC(=O)Nc1ccccc1C,inactive,inactive,inactive,inactive,inactive,inactive,inactive,inactive,inactive,inactive,inactive,inactive,inactive,inactive,inactive,inactive,inactive,inactive,inactive,inactive
CC(C)(C)c1cc(CCC(=O)OCCSCCOC(=O)CCc2cc(C(C)(C)C)c(O)c(C(C)(C)C)c2)cc(C(C)(C)C)c1O,inactive,inactive,inactive,inactive,inactive,inactive,inactive,inactive,inactive,inactive,inactive,inactive,–,inactive,inactive,–,inactive,inactive,inactive,–
CCC(=O)C(=O)CC,inactive,inactive,inactive,inactive,inactive,inactive,inactive,inactive,inactive,inactive,inactive,–,inactive,inactive,inactive,inactive,inactive,inactive,–,inactive
C=CCSSCCC,inactive,inactive,inactive,inactive,inactive,inactive,inactive,inactive,inactive,inactive,–,inactive,inactive,inactive,inactive,–,inactive,inactive,inactive,inactive
C#CCOC(=O)[C@@H](C)Oc1ccc(Oc2ncc(Cl)cc2F)cc1,inactive,inactive,inactive,inactive,inactive,inactive,inactive,inactive,inactive,inactive,inactive,inactive,inactive,inactive,–,inactive,inactive,inactive,inactive,–
Cc1cc(C)n(CO)n1,inactive,inactive,inactive,inactive,inactive,inactive,inactive,inactive,inactive,inactive,inactive,–,inactive,inactive,inactive,–,inactive,–,–,inactive
C=C(C)CCCC(C)CCO (stereo not given),inactive,inactive,inactive,inactive,inactive,inactive,inactive,inactive,inactive,inactive,–,inactive,inactive,inactive,inactive,inactive,inactive,inactive,inactive,–
CC(C)c1ccc2oc3nc(N)c(C(=O)O)cc3c(=O)c2c1,inactive,944 nM (active),inactive,inactive,inactive,inactive,inactive,inactive,inactive,inactive,inactive,inactive,inactive,inactive,–,–,inactive,inactive,inactive,inactive
C=CC/C=C/C/C=C/C/C=C/C,inactive,inactive,inactive,inactive,inactive,inactive,inactive,inactive,inactive,inactive,inactive,–,–,inactive,inactive,inactive,inactive,inactive,inactive,inactive
